Measured values: PMC7862700, “An all-to-all approach to the identification of sequence-specific readers for epigenetic DNA modifications on cytosine”

How the values were obtained:
Assay in all cases: DAPPL (digital affinity profiling via proximity ligation, sequencing); 10 mM Tris-HCl pH 7.5, 50 mM NaCl, 1 mM DTT, 4% glycerol, room temperature, 30 min; GST-TFs on glutathione beads, 16-mer random dsDNA library, 0.1% formaldehyde crosslink after washing; high values mean tight binding
Details in all cases: protein: recombinant; tags: N-terminal GST; dsDNA, one strand shown
ERF = molecular target: T1, ERF (Homo sapiens, UniProt P50548 1-548)
T1 sequence: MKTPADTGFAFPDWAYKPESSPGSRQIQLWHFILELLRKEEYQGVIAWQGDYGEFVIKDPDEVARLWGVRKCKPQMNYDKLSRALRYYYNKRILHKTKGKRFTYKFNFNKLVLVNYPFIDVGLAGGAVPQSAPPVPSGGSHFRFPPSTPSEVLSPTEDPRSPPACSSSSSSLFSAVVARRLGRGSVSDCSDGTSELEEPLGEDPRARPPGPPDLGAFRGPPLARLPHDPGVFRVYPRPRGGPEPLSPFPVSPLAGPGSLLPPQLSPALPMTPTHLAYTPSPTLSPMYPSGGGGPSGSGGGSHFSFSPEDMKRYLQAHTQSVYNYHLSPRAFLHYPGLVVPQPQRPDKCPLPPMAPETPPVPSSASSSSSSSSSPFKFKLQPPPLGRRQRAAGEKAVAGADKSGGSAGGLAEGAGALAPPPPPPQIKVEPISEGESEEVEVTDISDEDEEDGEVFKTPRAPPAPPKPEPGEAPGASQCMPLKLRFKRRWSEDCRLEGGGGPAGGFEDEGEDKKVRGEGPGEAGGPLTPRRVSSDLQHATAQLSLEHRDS
Method in brief: (§1)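 Binding signal is each hexamer's read frequency for a factor divided by its frequency in the tag-only sample. The factors were GST-fused human transcription factors from yeast, captured on glutathione beads, DNA-barcoded and pooled with that sample. Pools were incubated with 200 nmole of a random double-stranded 16-mer DNA library in Tris/NaCl/DTT/glycerol buffer at room temperature for 30 min, then washed, crosslinked with 0.1% formaldehyde, proximity-ligated with BsaI/T4 ligase (1 h, 37 °C), PCR-amplified and sequenced on an Illumina NextSeq500.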

ETV3L = molecular target: T2, ETV3L (Homo sapiens, UniProt Q6ZN32 1-361)
T2 sequence: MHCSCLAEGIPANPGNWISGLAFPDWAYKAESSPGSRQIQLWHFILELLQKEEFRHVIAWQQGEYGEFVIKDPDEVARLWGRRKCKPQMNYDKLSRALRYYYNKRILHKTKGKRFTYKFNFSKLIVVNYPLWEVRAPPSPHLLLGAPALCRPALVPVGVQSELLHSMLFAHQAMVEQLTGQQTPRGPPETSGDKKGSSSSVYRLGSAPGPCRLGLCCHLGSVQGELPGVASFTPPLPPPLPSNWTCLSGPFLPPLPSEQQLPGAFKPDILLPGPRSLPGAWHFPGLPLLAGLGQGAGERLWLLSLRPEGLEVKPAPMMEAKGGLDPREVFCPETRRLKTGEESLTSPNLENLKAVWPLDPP
Method in brief: as §1

ETS2 = molecular target: T3, ETS2 (Homo sapiens, UniProt P15036 1-469)
T3 sequence: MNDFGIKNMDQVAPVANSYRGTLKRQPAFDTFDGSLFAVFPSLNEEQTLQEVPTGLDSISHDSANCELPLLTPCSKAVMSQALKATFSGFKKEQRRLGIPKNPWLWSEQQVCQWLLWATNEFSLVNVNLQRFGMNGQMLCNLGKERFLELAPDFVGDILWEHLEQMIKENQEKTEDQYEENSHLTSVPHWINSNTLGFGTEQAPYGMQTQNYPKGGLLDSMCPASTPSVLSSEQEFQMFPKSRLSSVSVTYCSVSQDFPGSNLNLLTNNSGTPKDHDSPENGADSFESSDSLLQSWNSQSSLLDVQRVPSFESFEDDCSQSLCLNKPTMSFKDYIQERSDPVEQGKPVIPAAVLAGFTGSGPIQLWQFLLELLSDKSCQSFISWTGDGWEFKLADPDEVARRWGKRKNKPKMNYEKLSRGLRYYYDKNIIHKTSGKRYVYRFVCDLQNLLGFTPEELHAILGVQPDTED
Method in brief: as §1

SPDEF = molecular target: T4, SPDEF (Homo sapiens, UniProt O95238 1-335)
T4 sequence: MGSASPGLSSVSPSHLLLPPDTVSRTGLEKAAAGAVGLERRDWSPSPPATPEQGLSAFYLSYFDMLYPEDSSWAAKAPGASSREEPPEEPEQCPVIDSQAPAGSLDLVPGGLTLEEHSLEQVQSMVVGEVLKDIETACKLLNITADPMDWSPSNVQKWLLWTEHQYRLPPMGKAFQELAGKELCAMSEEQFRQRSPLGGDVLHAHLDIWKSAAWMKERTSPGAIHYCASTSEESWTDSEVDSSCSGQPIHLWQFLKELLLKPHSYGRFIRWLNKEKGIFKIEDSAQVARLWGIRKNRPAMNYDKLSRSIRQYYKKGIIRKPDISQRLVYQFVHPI
Method in brief: as §1

ETV7 = molecular target: T5, ETV7 (Homo sapiens, UniProt Q9Y603 1-341)
T5 sequence: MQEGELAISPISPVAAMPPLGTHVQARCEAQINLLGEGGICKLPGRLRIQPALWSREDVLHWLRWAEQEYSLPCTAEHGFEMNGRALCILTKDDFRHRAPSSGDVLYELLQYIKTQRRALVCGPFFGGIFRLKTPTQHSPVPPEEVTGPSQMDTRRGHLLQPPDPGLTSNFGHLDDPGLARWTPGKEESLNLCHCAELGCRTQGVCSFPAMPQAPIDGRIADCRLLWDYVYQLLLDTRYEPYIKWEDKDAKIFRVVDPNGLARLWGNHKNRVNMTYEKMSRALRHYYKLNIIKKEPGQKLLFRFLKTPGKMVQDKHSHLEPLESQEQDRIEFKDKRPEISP
Method in brief: as §1

ELF5 = molecular target: T6, ELF5 (Homo sapiens, UniProt Q9UKW6-2 1-255)
T6 sequence: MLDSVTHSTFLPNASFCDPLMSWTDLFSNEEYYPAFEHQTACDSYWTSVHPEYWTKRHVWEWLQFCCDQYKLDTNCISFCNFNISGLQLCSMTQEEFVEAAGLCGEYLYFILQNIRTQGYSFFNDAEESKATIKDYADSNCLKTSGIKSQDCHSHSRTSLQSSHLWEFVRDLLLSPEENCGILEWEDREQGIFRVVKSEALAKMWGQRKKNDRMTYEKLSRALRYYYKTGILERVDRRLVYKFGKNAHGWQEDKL
Method in brief: as §1

ETV3 = molecular target: T7, ETV3 (Homo sapiens, UniProt P41162-2 1-143)
T7 sequence: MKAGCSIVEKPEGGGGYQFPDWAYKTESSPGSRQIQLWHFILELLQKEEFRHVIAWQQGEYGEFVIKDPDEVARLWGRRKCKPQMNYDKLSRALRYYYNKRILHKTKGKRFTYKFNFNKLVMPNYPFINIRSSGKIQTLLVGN
Method in brief: as §1

ETV6 = ETV6 (Homo sapiens, UniProt P41212 1-452)
Method in brief: as §1

Chain of ETV6 (P41212 whole entry): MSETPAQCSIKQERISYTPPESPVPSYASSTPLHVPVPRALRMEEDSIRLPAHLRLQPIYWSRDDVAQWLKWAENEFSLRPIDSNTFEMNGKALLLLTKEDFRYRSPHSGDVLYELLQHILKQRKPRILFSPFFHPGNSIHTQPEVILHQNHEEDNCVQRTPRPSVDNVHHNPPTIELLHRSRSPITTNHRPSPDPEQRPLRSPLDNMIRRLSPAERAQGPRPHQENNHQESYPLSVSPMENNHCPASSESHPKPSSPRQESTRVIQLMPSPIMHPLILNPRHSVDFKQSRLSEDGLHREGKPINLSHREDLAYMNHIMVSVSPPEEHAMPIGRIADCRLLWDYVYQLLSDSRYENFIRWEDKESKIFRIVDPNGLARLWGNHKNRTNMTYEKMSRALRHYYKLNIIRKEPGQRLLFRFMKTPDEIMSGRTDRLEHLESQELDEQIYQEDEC

With CTGTCC the binding signal (ERF) was 1.28 fold enrichment (6-mer frequency, TF over GST control), the binding signal (ETV3L) was 1.13 fold enrichment (6-mer frequency, TF over GST control) and the binding signal (ETS2) was 1.33 fold enrichment (6-mer frequency, TF over GST control). The binding signal (SPDEF) was 1.27 fold enrichment (6-mer frequency, TF over GST control), the binding signal (ETV7) was 1.28 fold enrichment (6-mer frequency, TF over GST control) and the binding signal (ELF5) was 1.3 fold enrichment (6-mer frequency, TF over GST control). The binding signal (ETV3) was 1.14 fold enrichment (6-mer frequency, TF over GST control) and the binding signal (ETV6) was 1.26 fold enrichment (6-mer frequency, TF over GST control).

TCACAT was tested, and the binding signal (ERF) was 1.24 fold enrichment (6-mer frequency, TF over GST control), the binding signal (ETV3L) was 1.24 fold enrichment (6-mer frequency, TF over GST control) and the binding signal (ETS2) was 1.25 fold enrichment (6-mer frequency, TF over GST control). The binding signal (SPDEF) was 1.44 fold enrichment (6-mer frequency, TF over GST control), the binding signal (ETV7) was 1.3 fold enrichment (6-mer frequency, TF over GST control) and the binding signal (ELF5) was 1.14 fold enrichment (6-mer frequency, TF over GST control). The binding signal (ETV3) was 1.21 fold enrichment (6-mer frequency, TF over GST control) and the binding signal (ETV6) was 1.23 fold enrichment (6-mer frequency, TF over GST control).

In the case of CTACCC, the binding signal (ERF) is reported as 1.29 fold enrichment (6-mer frequency, TF over GST control), the binding signal (ETV3L) is reported as 1.32 fold enrichment (6-mer frequency, TF over GST control) and the binding signal (ETS2) is reported as 1.38 fold enrichment (6-mer frequency, TF over GST control). For the same sequence, the binding signal (SPDEF) was 1.29 fold enrichment (6-mer frequency, TF over GST control), the binding signal (ETV7) was 1.23 fold enrichment (6-mer frequency, TF over GST control) and the binding signal (ELF5) was 1.29 fold enrichment (6-mer frequency, TF over GST control). The binding signal (ETV3) was 1.28 fold enrichment (6-mer frequency, TF over GST control) and the binding signal (ETV6) was 1.21 fold enrichment (6-mer frequency, TF over GST control).

With TCCGTC the binding signal (ERF) was 1.16 fold enrichment (6-mer frequency, TF over GST control), the binding signal (ETV3L) was 1.46 fold enrichment (6-mer frequency, TF over GST control) and the binding signal (ETS2) was 1.3 fold enrichment (6-mer frequency, TF over GST control). The binding signal (SPDEF) was 1.6 fold enrichment (6-mer frequency, TF over GST control), the binding signal (ETV7) was 1.14 fold enrichment (6-mer frequency, TF over GST control) and the binding signal (ELF5) was 1.57 fold enrichment (6-mer frequency, TF over GST control). The binding signal (ETV3) was 1.55 fold enrichment (6-mer frequency, TF over GST control) and the binding signal (ETV6) was 1.37 fold enrichment (6-mer frequency, TF over GST control).

For GCCGAC, the binding signal (ERF) was 1.2 fold enrichment (6-mer frequency, TF over GST control), the binding signal (ETV3L) was 1.29 fold enrichment (6-mer frequency, TF over GST control) and the binding signal (ETS2) was 1.15 fold enrichment (6-mer frequency, TF over GST control). For the same sequence, the binding signal (SPDEF) was 1.12 fold enrichment (6-mer frequency, TF over GST control), the binding signal (ETV7) was 1.12 fold enrichment (6-mer frequency, TF over GST control) and the binding signal (ELF5) was 1.07 fold enrichment (6-mer frequency, TF over GST control). For the same sequence, the binding signal (ETV3) was 1.23 fold enrichment (6-mer frequency, TF over GST control) and the binding signal (ETV6) was 1.08 fold enrichment (6-mer frequency, TF over GST control).

In the case of CTGCAG, the binding signal (ERF) is reported as 1.07 fold enrichment (6-mer frequency, TF over GST control), the binding signal (ETV3L) is reported as 1.18 fold enrichment (6-mer frequency, TF over GST control) and the binding signal (ETS2) is reported as 1.18 fold enrichment (6-mer frequency, TF over GST control). The binding signal (SPDEF) was 1.1 fold enrichment (6-mer frequency, TF over GST control), the binding signal (ETV7) was 1.13 fold enrichment (6-mer frequency, TF over GST control) and the binding signal (ELF5) was 1.09 fold enrichment (6-mer frequency, TF over GST control). For the same sequence, the binding signal (ETV3) was 1.07 fold enrichment (6-mer frequency, TF over GST control) and the binding signal (ETV6) was 1.11 fold enrichment (6-mer frequency, TF over GST control).

ATTATC was tested, and the binding signal (ERF) was 1.36 fold enrichment (6-mer frequency, TF over GST control), the binding signal (ETV3L) was 1.39 fold enrichment (6-mer frequency, TF over GST control) and the binding signal (ETS2) was 1.29 fold enrichment (6-mer frequency, TF over GST control). For the same sequence, the binding signal (SPDEF) was 1.34 fold enrichment (6-mer frequency, TF over GST control), the binding signal (ETV7) was 1.18 fold enrichment (6-mer frequency, TF over GST control) and the binding signal (ELF5) was 1.31 fold enrichment (6-mer frequency, TF over GST control). For the same sequence, the binding signal (ETV3) was 1.37 fold enrichment (6-mer frequency, TF over GST control) and the binding signal (ETV6) was 1.29 fold enrichment (6-mer frequency, TF over GST control).

In the case of GCTGTA, the binding signal (ERF) is reported as 1.24 fold enrichment (6-mer frequency, TF over GST control), the binding signal (ETV3L) is reported as 1.02 fold enrichment (6-mer frequency, TF over GST control) and the binding signal (ETS2) is reported as 1.1 fold enrichment (6-mer frequency, TF over GST control). For the same sequence, the binding signal (SPDEF) was 1.12 fold enrichment (6-mer frequency, TF over GST control), the binding signal (ETV7) was 1.09 fold enrichment (6-mer frequency, TF over GST control) and the binding signal (ELF5) was 1.07 fold enrichment (6-mer frequency, TF over GST control). For the same sequence, the binding signal (ETV3) was 1.08 fold enrichment (6-mer frequency, TF over GST control) and the binding signal (ETV6) was 1.13 fold enrichment (6-mer frequency, TF over GST control).
